From PubChem BioAssay (EPA / NIEHS)
Results filed as inconclusive are left out. A structure can be active in one record and inactive in another. The source made the active and inactive calls. Rule for the calls, unless noted: active = hit-call score of the fitted dose curve at least 0.9, where 1 is the maximum; inconclusive = response in the unintended direction; inactive = score below 0.9.

Experiments:
[1] = ATG_AP_1_CIS: Attagene CIS-FACTORIAL HepG2 Assay for human Activator Protein 1 (AP-1) (AID 2282931; active = hit-call score of the fitted dose curve at least 0.9, where 1 is the maximum; inactive = score below 0.9); conditions: HepG2 Attagene cis-factorial AP-1 reporter mRNA; actives raise or lower the signal
Procedure, shortened: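 Endogenous transcription-factor activity in human HepG2 liver cells is read through a cis-promoter reporter transcript, sampled 24 h after dosing. Detection uses RT-PCR with capillary electrophoresis; values come from bidirectional fitting relative to DMSO.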

[2] = ATG_EGR_CIS: Attagene CIS-FACTORIAL HepG2 Assay for human Early Growth Response 1 (EGR1) (AID 2282938; active = hit-call score of the fitted dose curve at least 0.9, where 1 is the maximum; inactive = score below 0.9); conditions: HepG2 Attagene CIS-FACTORIAL EGR reporter mRNA; actives raise or lower the signal
Procedure, shortened: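 Endogenous TF activity in HepG2 liver cells was gauged through cis-promoter reporter constructs transiently transfected. After 24 h dosing, reporter mRNA was quantified by RT-PCR and capillary electrophoresis, and curves fitted in both directions versus DMSO.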

[3] = ATG_ISRE_CIS: Attagene CIS-FACTORIAL HepG2 Assay for human Interferon Regulatory Factor 1 (IRF1) binding to an Interferon-Stimulated Response Element (ISRE) (AID 2282948; active = hit-call score of the fitted dose curve at least 0.9, where 1 is the maximum; inactive = score below 0.9); conditions: HepG2 ISRE cis-reporter (Attagene), mRNA transcription readout; actives raise or lower the signal
Procedure, shortened: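 Transiently transfected HepG2 cells carrying cis-element reporter units, dosed 24 hours. Reporter mRNA quantified by RT-PCR, fluorescent primer extension, HpaI digestion and capillary electrophoresis. Bidirectional fitting relative to DMSO.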

[4] = ATG_M_06_CIS: Attagene CIS-FACTORIAL HepG2 Assay for M06 Transcription Factor (Internal Marker) (AID 2282950; active = hit-call score of the fitted dose curve at least 0.9, where 1 is the maximum; inactive = score below 0.9); conditions: HepG2 Attagene CIS-FACTORIAL M06 internal marker reporter; actives raise or lower the signal
Procedure, shortened: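 Read-out is fluorescence of labelled reporter cDNA fragments resolved by capillary electrophoresis after RT-PCR. Cells: HepG2 carrying transfected cis-promoter reporter units, treated 24 h. Gain or loss of signal fitted relative to DMSO.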

[5] = biological target: Hepatocyte nuclear factor 6 (Homo sapiens) (UniProt Q9UBC0); test: ATG_HNF6_CIS: Attagene CIS-FACTORIAL HepG2 Assay for human Hepatocyte Nuclear Factor 6 (HNF6) (AID 2282952; active = hit-call score of the fitted dose curve at least 0.9, where 1 is the maximum; inactive = score below 0.9); conditions: HepG2 Attagene cis-factorial HNF6 reporter transcription; actives raise or lower the signal
Sequence of Hepatocyte nuclear factor 6 (Homo sapiens) (Q9UBC0 whole entry, looked up): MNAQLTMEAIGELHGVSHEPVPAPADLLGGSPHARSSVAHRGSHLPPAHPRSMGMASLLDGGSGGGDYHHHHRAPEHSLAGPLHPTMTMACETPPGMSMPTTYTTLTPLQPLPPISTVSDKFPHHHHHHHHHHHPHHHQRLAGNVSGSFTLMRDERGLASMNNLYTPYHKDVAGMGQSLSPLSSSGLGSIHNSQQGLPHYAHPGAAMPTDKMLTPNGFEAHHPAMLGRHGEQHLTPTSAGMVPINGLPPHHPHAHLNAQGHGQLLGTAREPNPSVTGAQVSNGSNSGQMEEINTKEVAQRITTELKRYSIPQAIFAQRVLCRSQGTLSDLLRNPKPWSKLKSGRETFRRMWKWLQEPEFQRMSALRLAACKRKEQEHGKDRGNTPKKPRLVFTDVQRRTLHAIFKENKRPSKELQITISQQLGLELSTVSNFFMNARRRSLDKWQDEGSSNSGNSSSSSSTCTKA
Procedure, shortened: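 Transiently transfected HepG2 cells expressing cis-regulated reporter transcription units were exposed to chemical for 24 h in a 24-well format. Reporter transcript abundance was determined by fluorescence capillary electrophoresis.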

[6] = ATG_TAL_CIS: Attagene CIS-FACTORIAL HepG2 Assay for human TAL Basal Promoter (AID 2282966; active = hit-call score of the fitted dose curve at least 0.9, where 1 is the maximum; inactive = score below 0.9;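 note: background control endpoint measuring basal TAL promoter reporter mRNA not a specific factor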); conditions: HepG2 Attagene cis-factorial TAL promoter reporter; actives raise or lower the signal
Procedure, shortened: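 In this cell-based multiplex, HepG2 liver cells bearing cis-promoter reporter constructs are dosed for 24 hours. Total RNA is reverse-transcribed and amplified, labelled fragments are sized by capillary electrophoresis, and signal changes are fitted bidirectionally versus DMSO.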

[7] = ATG_M_19_TRANS: Attagene TRANS-FACTORIAL HepG2 Assay for M19 Transcription Factor (Internal Marker) (AID 2282974); conditions: HepG2 Attagene TRANS-FACTORIAL M19 internal marker reporter
Procedure, shortened: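 Cells: human HepG2, transiently transfected with multiplexed reporter transcription units. Exposure: 24 h. Detection: RT-PCR of reporter mRNA with capillary electrophoresis. Analysis: gain-of-signal vs DMSO.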

[8] = ATG_M_06_TRANS: Attagene TRANS-FACTORIAL HepG2 Assay for M06 Transcription Factor (Internal Marker) (AID 2282983); conditions: HepG2 Attagene TRANS M06 internal marker reporter
Procedure, shortened: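 After a 24 h chemical treatment of transfected HepG2, RNA underwent DNase I treatment, reverse transcription and reporter-specific PCR; labelled, HpaI-digested products were sized by capillary electrophoresis. Signal increase relative to DMSO defined activity.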

[9] = ATG_NRF2_ARE_CIS: Attagene CIS-FACTORIAL HepG2 Assay for human Nuclear Factor Erythroid 2 Related Factor 2 (NFR2) response to Antioxidant Response Elements (ARE) (AID 2282992; active = hit-call score of the fitted dose curve at least 0.9, where 1 is the maximum; inactive = score below 0.9;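 for AC50: reporter mRNA level measured by RT-PCR and capillary electrophoresis fluorescence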); conditions: HepG2 Attagene ARE/NRF2 reporter, transcription factor activity; actives raise or lower the signal
Procedure, shortened: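 HepG2 cells transiently transfected with multiplexed cis-element reporter constructs, 24 h after chemical dosing; reporter mRNA quantified by RT-PCR, fluorescent primer extension, HpaI digestion and capillary electrophoresis. Bidirectional fit relative to DMSO.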

[10] = biological target: human Peroxisome Proliferator-activated Receptor delta (PPARd), PPARD (gene 5467) (UniProt Q03181); test: ATG_PPARd_TRANS: Attagene TRANS-FACTORIAL HepG2 Assay for human Peroxisome Proliferator-activated Receptor delta (PPARd) (AID 2283002)
Sequence of human Peroxisome Proliferator-activated Receptor delta (PPARd), PPARD (gene 5467) (Q03181 whole entry, looked up, the tested form may be a part): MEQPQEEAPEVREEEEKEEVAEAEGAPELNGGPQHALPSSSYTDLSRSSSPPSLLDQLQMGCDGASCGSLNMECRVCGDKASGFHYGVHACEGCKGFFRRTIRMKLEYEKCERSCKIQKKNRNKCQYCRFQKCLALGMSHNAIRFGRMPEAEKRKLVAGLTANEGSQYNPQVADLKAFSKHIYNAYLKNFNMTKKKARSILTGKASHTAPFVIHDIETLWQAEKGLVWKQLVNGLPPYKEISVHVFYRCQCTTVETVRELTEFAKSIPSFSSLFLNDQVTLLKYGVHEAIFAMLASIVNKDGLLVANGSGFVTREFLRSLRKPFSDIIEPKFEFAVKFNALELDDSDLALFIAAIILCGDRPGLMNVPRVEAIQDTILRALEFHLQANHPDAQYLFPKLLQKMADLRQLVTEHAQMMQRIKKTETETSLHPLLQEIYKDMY
Procedure, shortened: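 Multiplexed trans-activation format: HepG2 liver cells expressing exogenous NR-Gal4 chimeras and GAL4-UAS reporters were exposed for 24 h. Reporter mRNA was detected by RT-PCR with capillary electrophoresis fluorescence; activity fitted as gain of signal relative to DMSO.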

[11] = biological target: Nuclear receptor subfamily 1 group I member 2 (Homo sapiens) (UniProt O75469); test: ATG_PXR_TRANS: Attagene TRANS-FACTORIAL HepG2 Assay for human Pregnane X Receptor (PXR) (AID 2283008)
Sequence of Nuclear receptor subfamily 1 group I member 2 (Homo sapiens) (O75469 whole entry, looked up, the tested form may be a part): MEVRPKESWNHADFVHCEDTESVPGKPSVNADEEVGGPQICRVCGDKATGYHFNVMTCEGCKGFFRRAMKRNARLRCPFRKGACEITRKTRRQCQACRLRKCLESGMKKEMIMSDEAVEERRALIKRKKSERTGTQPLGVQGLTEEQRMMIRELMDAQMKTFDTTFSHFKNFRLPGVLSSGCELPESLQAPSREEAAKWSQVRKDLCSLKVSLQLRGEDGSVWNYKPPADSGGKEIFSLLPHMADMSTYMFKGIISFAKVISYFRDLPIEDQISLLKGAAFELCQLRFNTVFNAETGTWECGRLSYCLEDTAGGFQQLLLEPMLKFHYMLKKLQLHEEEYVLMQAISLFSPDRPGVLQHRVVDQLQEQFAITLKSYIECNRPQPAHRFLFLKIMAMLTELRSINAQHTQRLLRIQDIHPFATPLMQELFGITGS
Procedure, shortened: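 HepG2 cells transiently transfected with GAL4-UAS reporter units and PXR-Gal4 chimera, exposed 24 h. Reporter mRNA quantified by RT-PCR, fluorescent labelling, HpaI digestion and capillary electrophoresis; gain of signal vs DMSO.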

[12] = TOX21_p53_BLA_p3_viability: Viability Assessment in the Tox21 HCT-116 p53 Agonism Beta-lactamase Assay, Phase 3 (AID 2283593);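 note: cells exposed to compound for 16 h before reading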
Procedure, shortened: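 HCT-116 cells (4000/well) rested 5 h at 37C, then got DMSO compounds by pin tool (217-fold dilution) for 16 h at 37C, 5% CO2. After the bla read, CellTiter-Glo was added and luminescence read at 30 min, room temperature.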

[13] = biological target: Cellular tumor antigen p53 (Homo sapiens) (UniProt P04637); test: TOX21_p53_BLA_p5_ratio: Tox21 HCT-116 p53 Agonism Beta-lactamase Assay, Ratio, Phase 5 (AID 2283599)
Sequence of Cellular tumor antigen p53 (Homo sapiens) (P04637 whole entry, looked up): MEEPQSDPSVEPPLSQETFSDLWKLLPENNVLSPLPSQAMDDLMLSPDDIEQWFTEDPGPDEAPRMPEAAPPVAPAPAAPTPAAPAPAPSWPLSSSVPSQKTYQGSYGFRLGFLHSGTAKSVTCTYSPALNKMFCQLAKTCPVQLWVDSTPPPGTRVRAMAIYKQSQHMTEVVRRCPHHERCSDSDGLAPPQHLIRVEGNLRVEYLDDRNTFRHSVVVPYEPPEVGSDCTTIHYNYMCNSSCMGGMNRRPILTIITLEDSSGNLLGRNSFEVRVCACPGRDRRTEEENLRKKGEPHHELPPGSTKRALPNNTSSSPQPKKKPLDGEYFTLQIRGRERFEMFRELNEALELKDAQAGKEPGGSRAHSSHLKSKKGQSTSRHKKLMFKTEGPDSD
Procedure, shortened: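 HCT-116 cells carrying a p53-inducible beta-lactamase reporter were seeded at 4000 cells/well and dosed after 5 h with compound in DMSO (217-fold dilution). After 16 h at 37C, CCF4-AM substrate was added for 2 h, and the 460/530 nm emission ratio was scored as gain-of-signal versus DMSO.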

[14] = TOX21_p53_BLA_p5_viability: Viability Assessment in the Tox21 HCT-116 p53 Agonism Beta-lactamase Assay, Phase 5 (AID 2283600)
Procedure, shortened: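 Compounds, pinned from DMSO at 217-fold dilution, were left on the cells for 16 h. The viability endpoint was ATP content measured by CellTiter-Glo luminescence, where falling signal reflects cytotoxicity.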

[15] = ATG_CMV_CIS: Attagene CIS-FACTORIAL HepG2 Assay for human CMV (Internal Marker) (AID 2282928; active = hit-call score of the fitted dose curve at least 0.9, where 1 is the maximum; inactive = score below 0.9;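 note: endpoint acts as a background internal control marker rather than a target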); conditions: HepG2 CMV promoter reporter, transcription factor profiling; actives raise or lower the signal
Procedure, shortened: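 CMV internal-marker background readout in transiently transfected HepG2 cells bearing cis-regulated reporter units. Reporter mRNA is measured 24 h after dosing by RT-PCR and capillary electrophoresis, with bidirectional fitting against DMSO.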

[16] = biological target: human Thyroid Receptor alpha (THRa1), THRA (gene 7067) (UniProt P10827); test: ATG_THRa1_TRANS: Attagene TRANS-FACTORIAL HepG2 Assay for human Thyroid Receptor alpha (THRa1) (AID 2283014)
Sequence of human Thyroid Receptor alpha (THRa1), THRA (gene 7067) (P10827 whole entry, looked up, the tested form may be a part): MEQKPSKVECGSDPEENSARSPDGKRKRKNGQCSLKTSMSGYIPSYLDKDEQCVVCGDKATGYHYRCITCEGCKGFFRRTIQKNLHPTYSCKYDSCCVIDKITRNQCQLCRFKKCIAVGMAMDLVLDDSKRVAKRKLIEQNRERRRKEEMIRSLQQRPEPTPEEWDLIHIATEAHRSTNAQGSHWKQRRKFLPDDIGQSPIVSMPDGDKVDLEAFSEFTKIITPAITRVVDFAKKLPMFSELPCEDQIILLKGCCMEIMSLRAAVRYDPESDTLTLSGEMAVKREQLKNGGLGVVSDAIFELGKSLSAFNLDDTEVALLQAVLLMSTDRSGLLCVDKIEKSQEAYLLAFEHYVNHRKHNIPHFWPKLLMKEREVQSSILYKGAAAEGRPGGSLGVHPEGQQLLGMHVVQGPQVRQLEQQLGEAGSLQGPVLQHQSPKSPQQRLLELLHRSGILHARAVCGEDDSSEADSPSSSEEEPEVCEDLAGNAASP
Procedure, shortened: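 Transient HepG2 transfection, NR-Gal4 chimera driving GAL4-UAS reporters; 24 h compound exposure; total RNA, oligo(dT) RT, PCR, fluorescent primer extension, capillary electrophoresis. Upward direction vs DMSO control.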

[17] = ACEA_ER_AUC_viability: ACEA Biosciences xCELLigence Real-Time Cell Analysis on Estrogen Receptor Agonism for Viability (AID 2283782);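 note: continuous compound exposure with impedance area under curve over 80 h; hit means loss of impedance signal meaning reduced cell growth or viability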
Procedure, shortened: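 T-47D human breast cells in phenol red-free RPMI1640 with 10% charcoal-stripped FBS were dosed with an 8-point 1:4 dilution series from 100 uM top final concentration, in duplicate. Impedance-based growth was followed for 80 h; AUC analysed versus DMSO.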

[18] = biological target: Hepatocyte nuclear factor 4-alpha (Homo sapiens) (UniProt P41235); test: ATG_HNF4a_TRANS: Attagene TRANS-FACTORIAL HepG2 Assay for human Hepatocyte Nuclear Factor 4 alpha (HNF4a) (AID 2282982); conditions: HepG2 HNF4a transactivation reporter, mRNA readout
Sequence of Hepatocyte nuclear factor 4-alpha (Homo sapiens) (P41235 whole entry, looked up, the tested form may be a part): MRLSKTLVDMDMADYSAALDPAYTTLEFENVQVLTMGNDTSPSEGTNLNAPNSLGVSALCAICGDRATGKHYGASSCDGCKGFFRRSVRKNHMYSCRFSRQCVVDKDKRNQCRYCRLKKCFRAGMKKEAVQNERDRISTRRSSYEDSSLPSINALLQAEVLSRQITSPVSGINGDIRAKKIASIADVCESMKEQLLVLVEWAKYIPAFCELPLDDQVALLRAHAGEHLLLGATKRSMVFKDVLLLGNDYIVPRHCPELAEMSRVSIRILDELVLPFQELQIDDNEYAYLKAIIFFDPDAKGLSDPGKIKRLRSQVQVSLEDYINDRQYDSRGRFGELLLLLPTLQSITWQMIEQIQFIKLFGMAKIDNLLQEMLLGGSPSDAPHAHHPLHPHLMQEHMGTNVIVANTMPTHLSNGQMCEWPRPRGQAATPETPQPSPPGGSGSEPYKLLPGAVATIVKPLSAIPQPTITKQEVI
Procedure, shortened: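 Cells used were human HepG2, transiently carrying GAL4-UAS reporter units read out against exogenous NR-GAL4 chimeras. Reporter transcript levels after 24 h dosing were quantified by fluorescent RT-PCR and capillary electrophoresis.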

[19] = ATG_PBREM_CIS: Attagene CIS-FACTORIAL HepG2 Assay for human Phenobarbital-responsive Enhancer Module (PBREM) (AID 2282955; active = hit-call score of the fitted dose curve at least 0.9, where 1 is the maximum; inactive = score below 0.9); conditions: HepG2 PBREM cis-reporter, Attagene multiplexed transcription; actives raise or lower the signal
Procedure, shortened: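 Fluorescence of labelled reporter cDNA fragments, resolved by capillary electrophoresis, gives mRNA induction in transfected HepG2 cells treated for 24 h; DMSO serves as negative control and baseline.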

Measured: AC50

Oc1cc(Cl)ccc1Cl
not listed: [15] | [16] | [17] | [18] | [19]
inactive: all other assays above

CC1(C)[C@H](C(=O)O[C@H](C#N)c2cccc(Oc3ccccc3)c2)[C@@H]1C=C(Br)Br
inactive: [15] | [2] | [3] | [4] | [5] | [6] | [7] | [16] | [12] | [13] | [14]
active: [11] 0.166 µM | [13] 82.2 µM | [17] 72.7 µM

CC(C)(c1cc(Cl)c(O)c(Cl)c1)c1cc(Cl)c(O)c(Cl)c1
active: [15] 8 µM | [11] 1.87 µM | [12] 65.5 µM | [13] 24.2 µM | [17] 90.8 µM
inactive: [1] | [4] | [5] | [6] | [7] | [18] | [8] | [10] | [16] | [12] | [13] | [14]

C=CC(=O)OCC(CC)CCCC (stereo unspecified)
active: [9] 100 µM
not listed: [1] | [2] | [8] | [16] | [18]
inactive: all other assays above

C[N+](C)=CCl
inactive: [1] | [2] | [3] | [5] | [6] | [18] | [8] | [9] | [16]

CCCCCCCCCCCC#N
active: [9] 73.4 µM | [11] 19.5 µM
inactive: [19] | [7] | [10] | [16] | [13] | [14] | [17]

CCOP(=O)(OCC)Oc1ccc([N+](=O)[O-])cc1
not listed: [1] | [4] | [5] | [6] | [14] | [17] | [18]
inactive: all other assays above

C[N+](C)(C)CC(=O)[O-]
inactive: [15] | [1] | [2] | [3] | [5] | [6] | [8] | [9] | [10] | [16]

COc1ccc(CO)cc1
not listed: [2] | [6] | [9] | [11] | [12] | [17] | [19]
inactive: all other assays above
